The source of these data is PubChem BioAssay (NCATS).

A short description of test [1]: qHTS of pediatric cancer cell lines to identify multiple opportunities for drug repurposing: Primary screen for U-2 OS cells (AID 1347096).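 Note: plate controls were DMSO wells for no effect and bortezomib positive control wells for full effect; nearly all actives have a fitted effect of over 50% in size.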 The method, boiled down: (§1)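 Cells (500-1,000/well) in growth media were settled 5 h at 37 degrees C, then given compounds for 48 h. Viability was read as CellTiter-Glo luminescence. Primary runs used MIPE at 11 points (0.78 nM-46 µM) and NPC at 8 points (0.59 nM-46 µM); follow-ups used 11 points.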
On the technique in general: qHTS replaces the single test concentration by a dilution series.

A short description of test [2]: qHTS of pediatric cancer cell lines to identify multiple opportunities for drug repurposing: Primary screen for NB1643 cells (AID 1347099).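 Note: plate controls were DMSO neutral control for no effect and bortezomib positive control for full effect; nearly all actives have a fitted effect of over 50% in size.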 The gist of the method:
(§2)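 Quantitative HTS format: each compound titrated (MIPE 11 points from 0.78 nM, NPC 8 points from 0.59 nM) onto cells plated 5 hours earlier. After 48 h at 37 degrees C, CellTiter-Glo luminescence was recorded.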

The nature of test [3]: qHTS of pediatric cancer cell lines to identify multiple opportunities for drug repurposing: Primary screen for LAN-5 cells (AID 1347100).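 For activity change, negative = cytotoxic: plate controls were DMSO neutral control for no effect and bortezomib positive control for full effect.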 Note: potency is the fitted concentration of half-maximal effect. The gist of the method: as §1
A short description of test [4]: qHTS of pediatric cancer cell lines to identify multiple opportunities for drug repurposing: Primary screen for BT-12 cells (AID 1347101).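 For activity change, negative = cytotoxic: plate controls were DMSO for no effect and bortezomib positive control for full effect.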 Note: nearly all actives have a fitted effect of over 25% in size. Note: potency is the fitted concentration of half-maximal effect. The method, boiled down:
(§3)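 Cells (500-1,000/well) rested 5 h, then received compounds for 48 h; metabolically active cells were measured by CellTiter-Glo luminescence. Final concentrations spanned up to 46 µM (MIPE, 11-point) or 0.59 nM-46 µM (NPC, 8-point) in primary screens, 11-point in follow-ups.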

A short description of test [5]: qHTS of pediatric cancer cell lines to identify multiple opportunities for drug repurposing: Primary screen for Rh18 cells (AID 1347102). Note: % is set by controls: 0 for no effect and ±100 for the full control effect; nearly all actives have a fitted effect of over 65% in size. The method, boiled down: as §1
Test [6] can be described thus: qHTS of pediatric cancer cell lines to identify multiple opportunities for drug repurposing: Primary screen for OHS-50 cells (AID 1347103).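 For activity change, negative = cytotoxic: plate controls were DMSO neutral control for no effect and bortezomib positive control for full effect.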 Note: nearly all actives have a fitted effect of over 40% in size. Note: potency is the fitted concentration of half-maximal effect. The gist of the method: as §3
The nature of test [7]: qHTS of pediatric cancer cell lines to identify multiple opportunities for drug repurposing: Primary screen for RD cells (AID 1347104).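 For activity change, negative = cytotoxic: plate controls were DMSO for no effect and bortezomib for full effect.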 Note: nearly all actives have a fitted effect of over 55% in size. Note: potency is the fitted concentration of half-maximal effect. The method, boiled down:
as §2

Test [8] is described as follows: qHTS of pediatric cancer cell lines to identify multiple opportunities for drug repurposing: Primary screen for MG 63 (6-TG R) cells (AID 1347105). Note: % is set by controls: 0 for no effect and ±100 for the full control effect; nearly all actives have a fitted effect of over 50% in size. The gist of the method:
as §2

Test [9] can be described thus: qHTS of pediatric cancer cell lines to identify multiple opportunities for drug repurposing: Primary screen for SK-N-SH cells (AID 1347098).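 For activity change, negative = cytotoxic: DMSO served as neutral control and bortezomib at 2.3 µM as positive control; % is set by controls: 0 for no effect and ±100 for the full control effect.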 Note: nearly all actives have a fitted effect of over 65% in size. Note: potency is the fitted concentration of half-maximal effect. The gist of the method:
as §3

SMILES strings stand for the structures. Records with an inconclusive call do not appear. Values without a mark were called inactive. Activity calls are given as the source filed them. Calls come from the whole dose curve; as a rule, active = well fitted curve in the direction sought with a large enough effect; inconclusive = small, poorly fitted or top-dose-only effect, or another doubt; inactive = no such curve, though single readings can be large; an effect the other way counts as inactive or inconclusive.

`CCNC(=O)NCc1cccc(Cl)c1`: the Potency entry in test [1], in test [2], in test [3], in test [4], in test [5] and in test [6] was “inactive” in each case. Besides, the Potency result in [7] and in test [8] was “inactive” in each case.

Turning to `COc1cc(C(=O)NCc2ccc(OCCN(C)C)cc2)cc(OC)c1OC`, the Potency result in test [1], in test [2], in [3], in [4], in test [5] and in test [6] was “inactive” in each case. For the same compound, the Potency result in [7] and in [8] was “inactive” throughout.

`c1ccc(-c2nc[nH]c2-c2ccccc2)cc1`: the Potency result in test [1], in test [9], in test [2], in test [3], in [4] and in test [7] was “inactive” in each case. Further, in test [8], the Potency entry is “inactive”.

For the compound `CNCCCCOc1ccccc1Cc1ccccc1`, the Potency result in test [1] is “inactive”. Besides, the figures for the Potency in test [9], in test [6] and in test [7] were 24.4 µM (active), 17.4 µM (active) and 23.7 µM (active), respectively.

Regarding `COc1ccc(C(=O)c2ccccc2O)c(O)c1`, the Potency entry in [1], in test [2], in test [3], in test [4], in [5] and in test [7] was “inactive” throughout. Also, the Potency result in test [8] is “inactive”.

Turning to `CCCCC(CC)CN1CN(CC(CC)CCCC)CC(C)(N)C1` (centres undefined), the Potency entry in test [1], in test [9], in test [2], in test [3], in test [5] and in [7] was “inactive” each time. Also, the Potency result in test [8] is “inactive”.

In the case of `CCCCCCCCCCCCOCCOCCOCCOCCOCCOCCOCCOCCOCCO`, the Potency result in [1], in [9], in [2] and in [5] was “inactive” in each case. Also, the Potency in [4] is 6.92 µM (active); in [6], 15.5 µM (active).

Turning to `C#C[C@]1(O)CC[C@H]2[C@@H]3CCc4cc(OC)ccc4[C@H]3CC[C@@]21C`, the Potency result in [1], in test [2], in test [3], in test [4], in test [5] and in test [7] was “inactive” each time. Moreover, the Potency entry in test [8] was “inactive”.

`Nc1nc(N)c(-c2ccccc2)s1`: the Potency entry in test [1], in [9], in test [2], in test [3], in test [4] and in [6] was “inactive” throughout. Further, the Potency result in [7] and in test [8] was “inactive” throughout.

As to `C[C@]12CCC(=O)C=C1C=C[C@@H]1[C@@H]2CC[C@@]2(C)[C@H]1CC[C@@]21CCC(=O)O1`, the Potency entry in test [1], in [9], in [7] and in test [8] was “inactive” in each case. The Potency in [6] was 15.5 µM (active).

Take `Nc1nc(-c2ccccc2)c(Br)c(=O)[nH]1`: the Potency result in test [1], in test [2], in test [3], in test [4], in test [5] and in test [6] was “inactive” throughout. The Potency result in test [7] and in [8] was “inactive” each time.

Consider `O=S(=O)(O)c1ccc(O)cc1`, for which the Potency result in [1], in test [2], in [3], in test [4], in test [5] and in test [6] was “inactive” each time. The Potency entry in test [7] and in test [8] was “inactive” each time.

On to `CCc1oc2ccccc2c1C(=O)c1cc(I)c(O)c(I)c1`, for which the Potency entry in test [1], in test [9], in test [3], in test [4], in [5] and in test [8] was “inactive” in each case.

`CCCCCCCCCCCCSCCOCCO`: the Potency result in test [1], in test [9], in test [2], in [4], in test [5] and in test [7] was “inactive” in each case. Besides, the Potency entry in test [8] is “inactive”.

As to `O=C(CCN1CCN2CCCC2C1)N1c2ccccc2Sc2ccc(Cl)cc21` (centres undefined), the Potency result in test [1], in test [9], in [2], in test [3], in [4] and in test [7] was “inactive” in each case.

Regarding `CCCCc1cc2ccccc2c(OCCN(C)C)n1`, the Potency entry in test [1], in test [2], in [3], in test [4], in [5] and in test [7] was “inactive” in each case. The Potency result in test [8] is “inactive”. Besides, the Potency in [6] is 15.5 µM (active).

On to `CC(=O)Nc1ccc(OC(=O)c2ccccc2OC(C)=O)cc1`, for which the Potency result in test [1], in [2], in [3], in test [4], in [6] and in [7] was “inactive” each time. Moreover, the Potency result in [8] was “inactive”.

For `Cc1ccccc1OCC(O)CO` (centres undefined), the Potency result in test [1], in [9], in test [2], in test [4], in [5] and in test [6] was “inactive” throughout. Moreover, the Potency entry in test [7] and in test [8] was “inactive” each time.

Take `CCC(C(=O)OCCOCCN(CC)CC)c1ccccc1` (centres undefined): the Potency entry in [1], in test [9], in [2], in [4], in [5] and in [6] was “inactive” in each case. Besides, in [7], the Potency entry is “inactive”.

For the compound `O=c1[nH]c(=O)n([C@H]2C[C@H](O)[C@@H](CO)O2)cc1F`, the Potency entry in test [1], in test [9], in test [2], in [5], in test [6] and in test [8] was “inactive” each time. Further, the Potency in [3] is 1.33 µM (active).

As to `CCc1ccc(C(=O)C(C)CN2CCCCC2)cc1` (centres undefined), the Potency entry in test [1], in test [2], in [3], in test [4], in [5] and in test [6] was “inactive” throughout. Besides, the Potency result in [7] and in [8] was “inactive” in each case.

With `CCN[C@@H]1C[C@H](N)[C@@H](OC2OC(CN)=CCC2N)[C@H](O)[C@H]1O[C@H]1OC[C@](C)(O)[C@H](NC)[C@H]1O` (some centres undefined), the activity change, negative = cytotoxic was 2.58% [at 0.597 µM] in [1]; -5.21% [at 0.741 µM] in test [9]; 4.64% [at 0.597 µM] in test [2]; -0.753% [at 0.597 µM] in test [3]; 7.6% [at 0.745 µM] in [4]; 0.649% [at 0.73 µM] in [6]. Moreover, the activity change, negative = cytotoxic in [7] was -1.92% [at 0.597 µM]; in test [8], -16.5% [at 0.597 µM].

In the case of `CNCCc1ccccn1`, the Potency result in [1], in test [2], in test [3], in test [4], in [5] and in [6] was “inactive” each time. Further, the Potency entry in test [7] and in test [8] was “inactive” throughout.

Regarding `O=C(CN1CCN(Cc2ccc3c(c2)OCO3)CC1)N1c2ccccc2Sc2ccccc21`, the Potency entry in [1], in [9], in test [2], in [4], in test [5] and in test [7] was “inactive” each time. In addition, the Potency entry in [8] is “inactive”.

As to `CCN(CC)CCOC(=O)C(Cc1cccc2ccccc12)CC1CCCO1` (centres undefined), the Potency entry in [1], in test [2], in test [3], in [4], in test [5] and in [8] was “inactive” in each case.

Turning to `C#C[C@]1(O)CC[C@H]2[C@@H]3[C@H](C)CC4=C(CCC(=O)C4)[C@H]3CC[C@@]21C`, the Potency result in [1], in [9], in test [2], in test [3], in test [5] and in test [6] was “inactive” in each case. For the same compound, the Potency result in test [7] and in [8] was “inactive” throughout.
